Consider 40 compounds from PubChem BioAssay (Tox21).

Each structure is given as a SMILES string. Records with an inconclusive call do not appear. The source made the active and inactive calls. Calls follow the shape of the dose curve; as a rule, active = well fitted cell-killing curve with a large enough effect in the repeat runs; inconclusive = weak or mixed curves, or effect the other way; inactive = no such curve, though single readings can be large or run the other way.
% is scaled to controls: 0 for no effect and ±100 for the full control effect.

The assay can be described thus: qHTS assay to identify small molecule antagonists of the vitamin D receptor (VDR) signaling pathway - cell viability counter screen (AID 743225). Also: nearly all actives have a fitted effect of over 50% in size. The note with it: VDR-bla HEK293T viability, CellTiter-Glo luminescence, 16 h; series mostly up to 61 µM; viability change, negative = cytotoxic: at the top concentration. The source says:
U.S. Tox21 Program National Center for Advancing Translational Sciences [NCATS] NIH Chemical Genomics Center [NCGC] U.S. Environmental Protection Agency [EPA] National Institutes of Environmental Health Sciences [NIEHS] National Toxicology Program [NTP] U.S. Food and Drug Administration [FDA] Tox21 Assay Overview: The vitamin D receptor (VDR), a member of nuclear hormone receptor superfamily, plays a critical role in calcium homeostasis and bone metabolism. It is also involved in cell differentiation and growth, and thrombogenicity. To identify the compounds that inhibit VDR signaling, the VDR-UAS-bla HEK 293T cell line (Invitrogen, Carlsbad, CA, USA) containing a beta-lactamase reporter gene under the control of an upstream activator sequence (UAS) was used to screen the Tox21 10K compound library. The cytotoxicity of the Tox21 compound library against the VDR-bla cell line was tested in parallel by measuring the cell viability using CellTiter-Glo assay (Promega, Madison, WI) in the same wells.
Tox21 Assay Protocol Summary: VDR-bla cells were dispensed at 2,000 cells/5 uL of assay medium per well into black wall/clear-bottom 1536-well plates using a Multidrop Combi (Thermo Fisher Scientific, Waltham, MA) dispenser. After the assay plates were incubated at a 37C and 5% CO2 for 4 h, 23 nL of compounds dissolved in DMSO, positive controls or DMSO only was transferred to the assay plate by a Pintool station (Kalypsys, San Diego, CA), followed by addition of 1 uL of 1-alpha, 25-Dihydroxy Vitamin D3 (3 nM, final concentration in the wells) using a Bioraptr Flying Reagent Dispenser (FRD) workstation (Beckman Coulter, Indianapolis, IN). The plates were incubated at 37C and 5% CO2 for 16 h, and then 1 uL of LiveBLAzerTM B/G FRET substrate was added using a Bioraptr FRD. The plates were incubated at room temperature for 2 h and fluorescence intensity was measured by an Envision plate reader (PerkinElmer, Shelton, CT). For cell viability readout that measures cytotoxicity, 3 ul/well of CellTiter-Glo reagent was added into the assay plates using a Bioraptr FRD. After 30 min incubation at room temperature, the luminescence intensity in the plates was measured using a ViewLux plate reader (PerkinElmer).
A general note: qHTS replaces the single test concentration by a dilution series.
As to `CC(CC(=O)O)CC(C)(C)C` (stereo not given), the “viability change, negative = cytotoxic” value is 0% (inactive).

In the case of `CC(C)(C)c1ccc(C=O)cc1`, the “viability change, negative = cytotoxic” value was 17.5% (inactive).

As to `CCCCOC(=O)C(=O)OCCCC`, the “viability change, negative = cytotoxic” value is 3.03% (inactive).

As for `CCCCCC1CCCC(=O)O1` (stereo not given), the “viability change, negative = cytotoxic” value was 15.4% (inactive).

Regarding `CC(C)CCCCCCOC(=O)C1CCCCC1C(=O)OCCCCCCC(C)C` (stereo not given), the “viability change, negative = cytotoxic” value is -3.43% (inactive).

On to `CCCCCC1Nc2cc(C(F)(F)F)c(S(N)(=O)=O)cc2S(=O)(=O)N1` (stereo not given), for which the “viability change, negative = cytotoxic” value is 7.4% (inactive).

Regarding `CC(C)CCC(=O)CCC(C)C`, the “viability change, negative = cytotoxic” value was -2.34% (inactive).

Take `OCCCCCCCl`: the “viability change, negative = cytotoxic” value was 10.7% [at 78.8 µM] (inactive).

As to `COc1ccc(NS(=O)(=O)c2ccc(N)cc2)nn1`, the “viability change, negative = cytotoxic” value was -5.17% (inactive).

As to `CC(C)CCCC(C)CC=O` (stereo not given), the “viability change, negative = cytotoxic” value is -0.405% (inactive).

Consider `O=C(O)C(=O)Nc1cccc(-c2nn[nH]n2)c1`, for which the “viability change, negative = cytotoxic” value is 5.38% (inactive).

On to `CCC(=O)c1ccc(O)cc1`, for which the “viability change, negative = cytotoxic” value is 0.617% (inactive).

As to `CCCCCCCCCCCCC`, the “viability change, negative = cytotoxic” value was 4.73% (inactive).

As for `O=C(O)/C=C/c1ccccc1`, the “viability change, negative = cytotoxic” value was 9.56% (inactive).

Take `CCCCCCCCCCCCCCCC(=O)NCCO`: the “viability change, negative = cytotoxic” value was -8.8% (inactive).

Turning to `CCCCCCCC[Si](OCC)(OCC)OCC`, the “viability change, negative = cytotoxic” value was 5.51% (inactive).

Consider `O=C(O)c1c(Cl)ccc(Cl)c1Cl`, for which the “viability change, negative = cytotoxic” value is 0.0294% (inactive).

With `FC(F)(F)c1ccc(Cl)cc1Cl`, the “viability change, negative = cytotoxic” value was 26.7% (inactive).

For the compound `CCCCCCCCCCCCOC(C)=O`, the “viability change, negative = cytotoxic” value was 5.3% (inactive).

`O=[Si]=O`: the “viability change, negative = cytotoxic” value was 10.6% (inactive).

For `C[Si]1(C)N[Si](C)(C)N[Si](C)(C)N1`, the “viability change, negative = cytotoxic” value was -4.01% (inactive).

Turning to `CCOc1ccc(NC(=O)OC(C)C)cc1OCC`, the “viability change, negative = cytotoxic” value is 2.53% (inactive).

`Cc1oc(=O)oc1CN1CCN(c2cc3c(cc2F)c(=O)c(C(=O)O)c2n3C(C)S2)CC1` (stereo not given): the “viability change, negative = cytotoxic” value was 14.6% (inactive).

On to `CCc1nccnc1C`, for which the “viability change, negative = cytotoxic” value is 1.47% (inactive).

As to `Cc1cc(O)c2c(c1)C(=O)c1cccc(O)c1C2=O`, the “viability change, negative = cytotoxic” value is 7.22% (inactive).

On to `Cc1ccccc1N1CCN(CCc2nnc3n2CCCC3)CC1`, for which the “viability change, negative = cytotoxic” value was -18.8% (inactive).

With `CCS(=O)(=O)CCn1c([N+](=O)[O-])cnc1C`, the “viability change, negative = cytotoxic” value is -19.6% (inactive).

Take `CCCO`: the “viability change, negative = cytotoxic” value was 3.33% (inactive).

On to `CN(C)CCOCCN(C)CCO`, for which the “viability change, negative = cytotoxic” value was -2.05% (inactive).

For `CCCCCCCCCCCCCCCCI`, the “viability change, negative = cytotoxic” value was -2.72% [at 28.5 µM] (inactive).

`CCN(CCO)c1cccc(C)c1`: the “viability change, negative = cytotoxic” value is 7.6% (inactive).

As for `CN[C@@H]1[C@@H](O)[C@@H](O[C@@H]2[C@H](O)[C@H](O[C@H]3OC(CN)=CC[C@H]3N)[C@@H](N)C[C@H]2N)OCC1(C)O` (stereo not given in full), the “viability change, negative = cytotoxic” value is -2.33% (inactive).

For `CC1CCC(C(C)(C)S)C(=O)C1` (stereo not given), the “viability change, negative = cytotoxic” value was -8.46% (inactive).

As for `NS(=O)(=O)c1ccc(Cl)c(S(N)(=O)=O)c1`, the “viability change, negative = cytotoxic” value was -4.53% (inactive).

On to `COc1cc(C=O)ccc1OC(=O)C(C)C`, for which the “viability change, negative = cytotoxic” value is 2.89% (inactive).

For `CCC(CO)CO`, the “viability change, negative = cytotoxic” value was 6.19% (inactive).

With `COc1cc2c3cc1Oc1cc(ccc1O)C[C@@H]1c4c(cc(OC)c(O)c4Oc4ccc(cc4)C[C@@H]3N(C)CC2)CC[N+]1(C)C`, the “viability change, negative = cytotoxic” value is -0.578% (inactive).

`CNCc1ccccc1`: the “viability change, negative = cytotoxic” value is -0.273% (inactive).

Consider `C[N+](C)(C)CC(O)CCl` (stereo not given), for which the “viability change, negative = cytotoxic” value is 11.2% [at 78.8 µM] (inactive).

In the case of `O=C1c2ccccc2-c2ccccc21`, the “viability change, negative = cytotoxic” value was -3.87% [at 78.8 µM] (inactive).
